# Measurements taken from PubChem BioAssay (EPA / NIEHS).
# Where “and” joins values, the source holds several entries; their conditions need not be identical. Identical values can stand only once. Results filed as inconclusive are left out. The source holds several records for some structures; these can differ, active in one and inactive in another. Calls of active or inactive are those of the source. Rule for the calls: active = hit-call score of the fitted dose curve at least 0.9, where 1 is the maximum; inconclusive = response in the unintended direction; inactive = score below 0.9.
# Tests used:
# [1] = target: human MET Proto-Oncogene, Receptor Tyrosine Kinase (MET), MET (gene 4233) (UniProt P08581); experiment: NVS_ENZ_hMet: NovaScreen (NVS) Enzymatic Assay for human MET Proto-Oncogene, Receptor Tyrosine Kinase (MET) (AID 2283180)
# human MET Proto-Oncogene, Receptor Tyrosine Kinase (MET), MET (gene 4233), sequence (P08581 whole entry, looked up): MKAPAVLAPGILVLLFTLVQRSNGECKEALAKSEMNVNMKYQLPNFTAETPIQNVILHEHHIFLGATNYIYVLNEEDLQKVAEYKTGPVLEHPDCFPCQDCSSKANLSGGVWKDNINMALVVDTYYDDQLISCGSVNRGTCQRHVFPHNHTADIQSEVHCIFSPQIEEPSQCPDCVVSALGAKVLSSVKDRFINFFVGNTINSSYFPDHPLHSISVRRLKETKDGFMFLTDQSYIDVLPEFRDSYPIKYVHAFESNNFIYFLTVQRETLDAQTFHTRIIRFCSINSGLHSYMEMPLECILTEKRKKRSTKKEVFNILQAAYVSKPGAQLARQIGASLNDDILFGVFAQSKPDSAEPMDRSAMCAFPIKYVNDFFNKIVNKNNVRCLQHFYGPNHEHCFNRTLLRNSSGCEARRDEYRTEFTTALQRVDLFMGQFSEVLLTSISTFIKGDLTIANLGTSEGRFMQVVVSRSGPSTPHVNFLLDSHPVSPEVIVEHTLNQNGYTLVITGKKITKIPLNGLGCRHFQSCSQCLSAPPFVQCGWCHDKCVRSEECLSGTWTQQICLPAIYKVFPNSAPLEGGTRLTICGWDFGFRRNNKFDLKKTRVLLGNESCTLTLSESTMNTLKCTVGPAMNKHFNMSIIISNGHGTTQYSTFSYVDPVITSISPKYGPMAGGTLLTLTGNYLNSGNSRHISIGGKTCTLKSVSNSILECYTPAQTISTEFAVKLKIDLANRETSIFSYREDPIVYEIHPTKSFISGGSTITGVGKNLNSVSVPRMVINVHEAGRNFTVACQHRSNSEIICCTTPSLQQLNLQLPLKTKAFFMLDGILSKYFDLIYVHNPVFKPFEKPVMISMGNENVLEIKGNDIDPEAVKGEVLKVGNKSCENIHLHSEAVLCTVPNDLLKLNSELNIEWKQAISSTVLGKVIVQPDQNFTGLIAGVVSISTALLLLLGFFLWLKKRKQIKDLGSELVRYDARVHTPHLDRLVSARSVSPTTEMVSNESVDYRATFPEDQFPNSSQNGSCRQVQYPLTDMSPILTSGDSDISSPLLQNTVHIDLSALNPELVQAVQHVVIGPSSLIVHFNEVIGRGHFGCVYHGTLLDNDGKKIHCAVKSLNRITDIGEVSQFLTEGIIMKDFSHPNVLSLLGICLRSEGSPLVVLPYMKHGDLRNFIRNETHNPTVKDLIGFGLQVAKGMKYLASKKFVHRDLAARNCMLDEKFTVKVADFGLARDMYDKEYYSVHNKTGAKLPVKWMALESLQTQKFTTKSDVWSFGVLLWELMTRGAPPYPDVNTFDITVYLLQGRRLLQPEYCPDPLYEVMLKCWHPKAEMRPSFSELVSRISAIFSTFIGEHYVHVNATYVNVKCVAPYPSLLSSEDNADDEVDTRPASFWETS
# Procedure, shortened: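 Hits from a 25 uM duplicate screen were retested in concentration series up to 50 uM. Enzyme activity was measured by fluorescence after electrophoretic separation of product from substrate, 1 h after compound addition, relative to DMSO.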
# [2] = target: human Matrix Metalloproteinase-3 (MMP3), MMP3 (gene 4314) (UniProt P08254); experiment: NVS_ENZ_hMMP3: NovaScreen (NVS) Enzymatic Assay for human Matrix Metalloproteinase-3 (MMP3) (AID 2283185)
# human Matrix Metalloproteinase-3 (MMP3), MMP3 (gene 4314), sequence (P08254 whole entry, looked up): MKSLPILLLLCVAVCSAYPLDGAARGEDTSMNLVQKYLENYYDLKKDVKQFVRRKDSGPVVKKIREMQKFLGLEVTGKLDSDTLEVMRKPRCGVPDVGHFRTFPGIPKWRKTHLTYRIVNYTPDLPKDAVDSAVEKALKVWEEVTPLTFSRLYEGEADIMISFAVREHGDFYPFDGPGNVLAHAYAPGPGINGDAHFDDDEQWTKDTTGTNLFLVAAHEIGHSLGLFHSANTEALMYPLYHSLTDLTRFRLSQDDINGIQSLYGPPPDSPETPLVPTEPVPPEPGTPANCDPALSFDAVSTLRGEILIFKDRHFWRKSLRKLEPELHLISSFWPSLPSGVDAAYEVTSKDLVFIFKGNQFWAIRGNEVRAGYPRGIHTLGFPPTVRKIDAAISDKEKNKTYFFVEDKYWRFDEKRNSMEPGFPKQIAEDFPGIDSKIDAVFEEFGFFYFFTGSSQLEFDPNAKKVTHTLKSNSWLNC
# Procedure, shortened: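 Fluorescent substrate turnover by recombinant MMP3 read after 1 h, signal loss scored against DMSO. Compounds first run in duplicate at 25 uM single dose, then actives confirmed by concentration series.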
# [3] = target: human p21 Activated Kinase 4 (PAK4), PAK4 (gene 10298) (UniProt O96013); experiment: NVS_ENZ_hPAK4: NovaScreen (NVS) Enzymatic Assay for human p21 Activated Kinase 4 (PAK4) (AID 2283189)
# human p21 Activated Kinase 4 (PAK4), PAK4 (gene 10298), sequence (O96013 whole entry, looked up): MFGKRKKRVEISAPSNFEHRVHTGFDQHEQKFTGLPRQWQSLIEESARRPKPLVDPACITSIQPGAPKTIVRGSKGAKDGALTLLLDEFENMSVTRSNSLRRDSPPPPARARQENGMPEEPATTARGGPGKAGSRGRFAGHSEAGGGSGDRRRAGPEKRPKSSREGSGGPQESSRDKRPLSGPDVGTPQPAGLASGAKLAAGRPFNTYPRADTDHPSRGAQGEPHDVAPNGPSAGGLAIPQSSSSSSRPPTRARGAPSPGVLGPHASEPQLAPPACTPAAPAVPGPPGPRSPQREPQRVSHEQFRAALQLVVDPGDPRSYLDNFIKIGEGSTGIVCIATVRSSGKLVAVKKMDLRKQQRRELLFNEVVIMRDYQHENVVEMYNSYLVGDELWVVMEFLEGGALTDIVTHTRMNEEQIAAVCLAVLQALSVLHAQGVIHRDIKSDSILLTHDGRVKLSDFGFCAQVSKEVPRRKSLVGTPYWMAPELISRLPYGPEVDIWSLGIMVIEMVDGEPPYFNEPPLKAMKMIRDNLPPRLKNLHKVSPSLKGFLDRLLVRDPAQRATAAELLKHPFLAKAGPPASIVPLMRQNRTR
# Experimental: NVS_ENZ_hPAK4 is a biochemical, single-readout assay that uses extracted gene-proteins in a cell-free assay. Measurements were taken 1 hour after chemical dosing in a 384-well plate.NVS_ENZ_hPAK4 is one of one assay component(s) measured or calculated from the NVS_ENZ_hPAK4 assay. It is designed to make measurements of enzyme activity, a form of enzyme reporter, as detected with fluorescence intensity signals by Fluorescence and electrophoretic mobility shift technology.Data from the assay component NVS_ENZ_hPAK4 was analyzed into 1 assay endpoint. This assay endpoint, NVS_ENZ_hPAK4, was analyzed in the positive analysis fitting direction relative to DMSO as the negative control and baseline of activity. Using a type of enzyme reporter, loss-of-signal activity can be used to understand changes in the enzymatic activity as they relate to the gene PAK4. Furthermore, this assay endpoint can be referred to as a primary readout, because this assay has produced multiple assay endpoints where this one serves a enzymatic activity function. To generalize the intended target to other relatable targets, this assay endpoint is annotated to the kinase intended target family, where the subfamily is serine/threonine kinase. […]
# [4] = target: human Matrix Metalloproteinase-1 (MMP1), MMP1 (gene 4312) (UniProt P03956); experiment: NVS_ENZ_hMMP1: NovaScreen (NVS) Enzymatic Assay for human Matrix Metalloproteinase-1 (MMP1) (AID 2283181)
# human Matrix Metalloproteinase-1 (MMP1), MMP1 (gene 4312), sequence (P03956 whole entry, looked up): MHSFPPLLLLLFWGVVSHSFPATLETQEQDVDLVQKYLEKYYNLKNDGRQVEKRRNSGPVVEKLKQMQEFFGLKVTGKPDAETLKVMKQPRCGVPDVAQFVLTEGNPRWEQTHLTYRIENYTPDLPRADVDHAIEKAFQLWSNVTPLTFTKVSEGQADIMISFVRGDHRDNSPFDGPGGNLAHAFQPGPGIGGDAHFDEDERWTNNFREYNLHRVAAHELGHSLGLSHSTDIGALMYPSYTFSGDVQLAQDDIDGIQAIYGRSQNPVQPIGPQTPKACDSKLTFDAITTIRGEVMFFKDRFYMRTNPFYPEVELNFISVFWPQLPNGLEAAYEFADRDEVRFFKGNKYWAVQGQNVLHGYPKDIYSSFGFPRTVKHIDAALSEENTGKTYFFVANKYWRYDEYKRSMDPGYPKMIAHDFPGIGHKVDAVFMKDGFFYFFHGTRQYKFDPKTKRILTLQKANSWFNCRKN
# Procedure, shortened: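 Cell-free fluorescent substrate assay of human MMP1, read after 1 h. A single 25 uM duplicate screen was followed by concentration series to a maximum of 50 uM for actives meeting threshold; inhibition analysed against DMSO baseline.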
# [5] = target: human NIMA (Never In Mitosis Gene A)-Related Kinase 2 (NEK2), NEK2 (gene 4751) (UniProt P51955); experiment: NVS_ENZ_hNEK2: NovaScreen (NVS) Enzymatic Assay for human NIMA (Never In Mitosis Gene A)-Related Kinase 2 (NEK2) (AID 2283188)
# human NIMA (Never In Mitosis Gene A)-Related Kinase 2 (NEK2), NEK2 (gene 4751), sequence (P51955 whole entry, looked up): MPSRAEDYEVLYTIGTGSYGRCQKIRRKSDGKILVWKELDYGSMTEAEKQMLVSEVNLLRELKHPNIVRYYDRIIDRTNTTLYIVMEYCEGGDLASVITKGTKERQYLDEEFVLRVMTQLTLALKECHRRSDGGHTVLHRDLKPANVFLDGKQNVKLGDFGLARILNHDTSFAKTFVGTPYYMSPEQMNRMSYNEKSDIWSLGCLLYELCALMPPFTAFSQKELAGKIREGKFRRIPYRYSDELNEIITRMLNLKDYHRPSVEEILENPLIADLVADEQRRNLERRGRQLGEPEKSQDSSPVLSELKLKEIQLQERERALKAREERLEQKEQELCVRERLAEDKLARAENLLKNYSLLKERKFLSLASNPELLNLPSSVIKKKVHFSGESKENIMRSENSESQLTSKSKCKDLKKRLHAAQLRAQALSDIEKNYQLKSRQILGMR
# Procedure, shortened: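 Compounds were first screened in duplicate at 25 uM, with actives followed up in concentration series. Recombinant NEK2 activity, cell-free, was read 1 h after dosing by fluorescence intensity after mobility-shift separation. Signal loss was scored against DMSO.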
structure (smiles),measurement,setting,value
O=C(O)C(F)(F)C(F)(F)C(F)(F)C(F)(F)C(F)(F)C(F)(F)C(F)(F)F,outcome,[1],inactive
O=S(=O)(O)C(F)(F)C(F)(F)C(F)(F)C(F)(F)C(F)(F)C(F)(F)C(F)(F)C(F)(F)F,AC50,[1],36.1 µM (active) and 40.4 µM (active)
same,AC50,[2],22.6 µM (active) [middle of 4 runs]
same,AC50,[3],25 µM (active)
Oc1ccc(Cl)cc1Cc1ccccc1,AC50,[4],6.03 µM (active)
same,outcome,[4],inactive
CCCN(CCOc1c(Cl)cc(Cl)cc1Cl)C(=O)n1ccnc1,AC50,[4],13 µM (active)
CC1(C)C(C=C(Cl)Cl)C1C(=O)OC(C#N)c1ccc(F)c(Oc2ccccc2)c1 (stereo not given),outcome,[5],inactive
N#Cc1c(Cl)c(Cl)c(Cl)c(C#N)c1Cl,outcome,[5],inactive
Oc1cc(Cl)ccc1Oc1ccc(Cl)cc1Cl,outcome,[3],inactive
